Source: PubChem BioAssay (NCATS)
Records with an inconclusive call do not appear. Values without a mark were called inactive. Activity calls are given as the source filed them. Calls follow the shape of the dose curve; as a rule, active = well fitted inhibition curve with a large enough effect; inconclusive = small, poorly fitted or top-dose-only effect; inactive = flat fitted curve, though single readings scatter.

target: Glutathione peroxidase 1 (Homo sapiens) (UniProt P07203); experiment: Primary qHTS Assay for Inhibitors of Recombinant Selenoprotein Glutathione Peroxidase 1 (GPX1) (AID 1845191); details: recombinant GPX1, GR-coupled NADPH fluorescence, 15 min; series mostly up to 48.8 µM; activity, negative = inhibition: at the top concentration; also: nearly all actives have a fitted effect of over 65% in size
Sequence (P07203 whole entry, looked up): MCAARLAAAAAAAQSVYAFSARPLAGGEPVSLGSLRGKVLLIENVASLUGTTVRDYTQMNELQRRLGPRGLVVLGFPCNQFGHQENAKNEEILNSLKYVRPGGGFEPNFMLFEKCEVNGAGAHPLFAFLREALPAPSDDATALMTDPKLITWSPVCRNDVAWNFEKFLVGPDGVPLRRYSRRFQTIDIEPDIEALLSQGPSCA
Excerpt: Assay Provider: Elias S.J. Arner MD PhD.
Department of Medical Biochemistry and Biophysics
Karolinska Institutet, Solna, Stockholm, Sweden
Selenoprotein glutathione peroxidases (GPX), like the ubiquitously expressed GPX1 and the ferroptosis modulator GPX4, enact their antioxidant activities by reducing hydroperoxides using glutathione. […] GPX1 and GPX4 inhibitors have thus shown promise as anti-cancer agents. Existing inhibitors are often promiscuous, or modulate GPX activity only indirectly, so novel direct inhibitors identified through screening against GPX1 and GPX4 could be valuable. Here, we developed optimized glutathione reductase (GR)-coupled GPX assays for the biochemical high-throughput screen (HTS) of almost 12,000 compounds with known mechanisms of action. Initial hits were triaged using a GR counter-screen, assessed for isoform specificity using a separate GPX2 assay, and were assessed for general selenocysteine-targeting activity using a thioredoxin reductase (TXNRD1) assay. With this suite of assays, we identified novel GPX1/GPX2- and GPX4-specific inhibitors and can here present a validated pipeline for future discovery research for selenoprotein-targeting agents.
SEQUENCE No. (e.g., 1, 2, 3, etc.); […] (e.g., Cells, Incubation, Reagent, etc.); VALUE; DESCRIPTION.
1; Reagent 1; 3 uL; GPx1 enzyme or no enzyme control in 1536-well, black, solid Greiner assay plate.
2; Compound; 25 nL; Kalypsis pin tool (Wako USA) equipped with a 1536-well pin head.
3; Incubation; 30 min; room temperature.
4; Reagent 2; 1 uL; 10 nM GPX1, 1 mM GSH, 0.5 mM CHP, 0.5 mM NADPH, 100 nM GR, 0.01% BSA substrate
5; Detection; Fluorescence; ViewLux microplate reader, excitation 340 nm and emission 450 nm.
6; Incubation; 15 min; room temperature.
7; Detection; Fluorescence; ViewLux microplate reader, excitation 340 nm and emission 450 nm.
NOTES (numbers refer to Sequence numbers above)
1. 3 uL of 16.66 nM GPX1 and 0.016% BSA in assay buffer (50 mM Tris-HCl, 2 mM EDTA (pH 7.5), 150 mM NaCl) was added to columns 3-48 of 1536-well assay plates using a BioRAPTR Flying Reagent Dispenser (Let's Go Robotics (LGR), Carlsbad, CA). A no-enzyme control (0.01% BSA in TES assay buffer) was added to columns 1-2.
2. 25 nL of test compounds and DMSO controls were added to each well with a pin tool (Kalypsys).
3. The assay plates were incubated for 30 minutes at room temperature.
4. 1 uL of master mix (500 nM glutathione reductase (GR), 5 mM reduced glutathione (GSH), 2.5 mM NADPH in assay buffer) was added. 1 uL of cumene hydroperoxide (CHP) ([2.5 mM] in 50% EtOH) was then added within 5 minutes to initiate the reaction. Final concentrations were: 10 nM GPX1, 1 mM GSH, 0.5 mM CHP, 0.5 mM NADPH, 100 nM GR, 0.01% BSA.
5. Initial fluorescence readout (t=0) at 340/450 nm was measured using a ViewLux multimodal detector (PerkinElmer, Waltham, MA).
7. Endpoint fluorescence readout (t=15) at 340/450 nm was measured 15 min after room temperature incubation.
% is scaled to controls: 0 for no effect and ±100 for the full control effect.

Row | Structure (SMILES) | Potency | outcome | activity, negative = inhibition [%]
1 | CCCCCCCCCCC[C@@H](C[C@@H]1OC(=O)[C@H]1CCCCCC)OC(=O)[C@H](CC(C)C)NC=O | inactive | – | –
2 | CCN[C@@H]1C[C@H](N)[C@@H](OC2OC(CN)=CCC2N)[C@H](O)[C@H]1O[C@H]1OC[C@](C)(O)[C@H](NC)[C@H]1O (stereo not given in full) | – | inactive [at 0.4 µM] | –
3 | CCCCC(CC)CN1CN(CC(CC)CCCC)CC(C)(N)C1 (stereo not given) | – | inactive | –
4 | Nc1ccc(S(=O)(=O)Nc2cnc3ccccc3n2)cc1 | – | – | -1.36
5 | CC(C)Cc1ccc(CC(=O)O)cc1 | – | inactive | –
6 | CC(=O)O[C@H]1C[C@@H]2CC[C@@H]3[C@H](CC[C@@]4(C)[C@H]3C[C@H]([N+]3(C)CCCCC3)[C@@H]4OC(C)=O)[C@@]2(C)C[C@@H]1N1CCCCC1 | – | inactive | –
7 | CCCCCCCCCCCCSCCOCCO | – | – | -8.5
8 | O=C(O)CCNC(=O)c1ccccc1 | – | inactive | –
9 | CCCCCCCCCCCCOCCOCCOCCOCCOCCOCCOCCOCCOCCO | – | inactive | –
10 | CC[N+](C)(CC)CCOC(=O)C(O)(c1ccccc1)C1CCCCC1 (stereo not given) | – | inactive | –
11 | O=C(Nc1ccc([N+](=O)[O-])cc1)Nc1ccc([N+](=O)[O-])cc1 | – | inactive | –
12 | CC(C)(C)NC[C@H](O)COc1cccc2c1CCCC2=O | inactive | – | –
13 | CN1CCC(OC(c2ccccc2)c2ccccc2)CC1 | – | inactive | –
14 | CCOc1ccccc1C(N)=O | – | inactive | –
15 | Cc1ccccc1OCC(O)CO (stereo not given) | – | – | 2.96
16 | CCN(CC)CCOC(=O)C(Cc1cccc2ccccc12)CC1CCCO1 (stereo not given) | – | – | 1.28
17 | c1ccc(CC2=NCCN2)cc1 | – | – | -22.1
18 | CC(=O)Nc1ccc(S(=O)(=O)Nc2ccc([N+](=O)[O-])cc2)cc1 | – | inactive | –
19 | COc1cc(C(=O)NCc2ccc(OCCN(C)C)cc2)cc(OC)c1OC | – | – | 3.66
20 | C#C[C@]1(O)CC[C@H]2[C@@H]3CCC4=CC(=O)CC[C@@H]4[C@H]3CC[C@@]21CC | – | – | 3.5

Row | Structure (SMILES) | Potency | outcome | activity, negative = inhibition [%]
21 | Cc1c[nH]c2ccccc12 | – | – | -3.13
22 | CCCCNc1ccc(C(=O)OCCOCCOCCOCCOCCOCCOCCOCCOCCOC)cc1 | – | inactive | –
23 | CN(CCCN1c2ccccc2CCc2ccccc21)CC(=O)c1ccc(Cl)cc1 | – | inactive | –
24 | CCCCCCCCCCCCCC(=O)OC(C)C | – | – | 3.1
25 | N/C(=N\N=C\c1ccc(Cl)cc1)N/N=C/c1ccc(Cl)cc1 | – | – | -19.8
26 | C/C=C/c1ccc(O)c(OC)c1 | – | – | -1.01
27 | Cc1cc(NS(=O)(=O)c2ccc(N)cc2)nc(C)n1 | – | inactive | –
28 | CC(=O)O[C@]1(C(C)=O)CC[C@H]2[C@@H]3C=C(C)C4=CC(=O)CC[C@]4(C)[C@H]3CC[C@@]21C | inactive | – | –
29 | CC(=O)Nc1ccc(CC(=O)O)cc1 | – | – | -10.9
30 | CCOCCn1c(N2CCCN(C)CC2)nc2ccccc21 | – | – | -12.5
31 | COc1cc(O)c(C(=O)c2ccccc2)cc1S(=O)(=O)O | – | – | -4.77
32 | Cn1c(=O)c2[nH]c(Br)nc2n(C)c1=O | – | – | 4.17
33 | CCCCN1C[C@H](O)[C@@H](O)[C@H](O)[C@H]1CO | – | – | -2.5
34 | CC(C(=O)O)c1cccc(Oc2ccccc2)c1 (stereo not given) | – | – | -11.2
35 | C[N+]1(C)CCC(=C(c2ccccc2)c2ccccc2)CC1 | – | – | -11.3
36 | O=C(O)CCC(=O)Nc1ccc(S(=O)(=O)Nc2nccs2)cc1 | – | inactive | –
37 | CC(C)Nc1cccnc1N1CCN(C(=O)c2cc3cc(NS(C)(=O)=O)ccc3[nH]2)CC1 | – | – | -25.9
38 | NS(=O)(=O)c1cc(C(=O)O)cc(N2CCCC2)c1Oc1ccccc1 | – | inactive | –
39 | O=C(CCCN1CC=C(n2c(=O)[nH]c3ccccc32)CC1)c1ccc(F)cc1 | inactive | – | –
40 | COc1ccc(C(Cl)=C(c2ccc(OC)cc2)c2ccc(OC)cc2)cc1 | – | – | 4.04
